# Test results: PubChem BioAssay
# Calls of active or inactive are those of the source.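 The calls were made as follows, unless noted: active = compounds whose cell count with miR-34 switched on is under 0.7 times the count with it off; inactive = the rest.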 Where a SMILES comes first, the peptide text is derived from it. The star is where a group is joined. Cbz = O=C(OCc1ccccc1)*; CH2F = FC*
# Experiments:
# [1] = sensitizers of A549 cells to miR-34 induction, primary screen, imaging, A549 dox-inducible miR-34, nuclei and caspase counts (AID 1347080); details: A549 miR-34 inducible, Hoechst nuclei count, 48 h
# [2] = survival rescue of mitochondrial mutant cells in low glucose, primary screen, MELAS cybrids, Rieske KO mouse fibroblasts, CellTiter-Glo (AID 1508586;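 active = mean z-score across replicates of 1.96 or higher in either the MELAS or the Rieske mutant cell line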;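 also: z relative to plate mean and SD of compound and empty wells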)
# [3] = stronger effect = lower value, cell number ratio, induced over uninduced
# [4] = measured here: relative caspase fold change +Dox/-Dox
# [5] = measured here: total cells with miR-34 induction, stronger effect = lower value
# [6] = measured here: total cells without miR-34 induction
# [7] = MELAS cybrid survival, CellTiter-Glo 48 h, stronger effect = higher value
# [8] = Rieske KO mouse fibroblast survival, CellTiter-Glo 72 h
# Also: test concentration not given here.
SMILES,"fold change [1, 3]","fold change [1, 4]","cell count [1, 5]","cell count [1, 6]","z-score [2, 7]","z-score [2, 8]"
CCOc1ccccc1OC(c1ccccc1)[C@H]1CNCCO1 (stereo not given in full),0.858 (inactive),1.73,8800,10300,-0.71 (inactive),-0.166
CC(CS)C(=O)N1CCCC1C(=O)O (stereo not given),1.01 (inactive),0.525,8320,8250,-0.2 (inactive),-0.263
C[C@]12CCC(=O)C=C1[C@@H]1C[C@@H]1[C@H]1[C@@H]3[C@@H]4C[C@@H]4[C@]4(CCC(=O)O4)[C@@]3(C)CC[C@H]12,0.956 (inactive),0.848,6880,7200,-0.459 (inactive),0.378
COC1C[C@H]2CCC(C)[C@@](O)(O2)C(=O)C(=O)N2CCCC[C@H]2C(=O)OC(C(C)CC2CCC(OC(=O)C(C)(CO)CO)C(OC)C2)CC(=O)C(C)C=C(C)C(O)C(OC)C(=O)C(C)CC(C)C=CC=CC=C1C (stereo not given in full),1.08 (inactive),0.974,3980,3690,0.432 (inactive),0.402
C=C1CC[C@H]2[C@@](C)(CCC(O)[C@@]2(C)CO)C1CC=C1C(=O)OCC1O (stereo not given in full),0.97 (inactive),0.896,6090,6280,-0.657 (inactive),-0.629
OCc1ccccc1OC1OC(CO)C(O)C(O)C1O (stereo not given),0.944 (inactive),0.784,9350,9900,-0.348 (inactive),0.733
CC(C)(C)[N+]([O-])=Cc1ccc(S(=O)(=O)O)cc1S(=O)(=O)O,0.908 (inactive),1.03,9880,10900,-0.368 (inactive),0.732
C=CC(C)(O)CCC1[C@@]2(C)CCCC(C)(C)C2CC[C@@]1(C)O (stereo not given in full),0.916 (inactive),0.879,8210,8970,-0.292 (inactive),-0.0842
CC(C)c1cc(-c2ccc(F)c3ccccc23)nc(N)n1,0.949 (inactive),0.444,7570,7980,-0.214 (inactive),0.0729
N=c1ccn2c(n1)OC1C(O)C(CO)OC12 (stereo not given),1.07 (inactive),0.814,2350,2200,0.074 (inactive),0.000793
O=C(c1cn(Cc2cncn2Cc2ccc(Br)cc2)cc1-c1cccc2ccccc12)N1CCOCC1,0.999 (inactive),0.553,3260,3270,-0.128 (inactive),-1.26
C[C@H]1CC[C@H]2[C@@H](C)C(OC(=O)CCC(=O)O)O[C@H]3O[C@@]4(C)CC[C@@H]1[C@]32OO4 (stereo not given in full),0.953 (inactive),0.708,4220,4430,-0.298 (inactive),-0.0832
CC1(C)S[C@@H]2C(NC(=O)C(N)c3ccccc3)C(=O)N2C1C(=O)O (stereo not given in full),0.917 (inactive),0.571,8070,8800,-0.241 (inactive),-0.225
OC1CO[C@H]2C(O)CO[C@H]12 (stereo not given in full),0.905 (inactive),0.942,8830,9750,-0.254 (inactive),-0.154
CN(C)Cc1ccc(S(=O)(=O)n2ccc(C=CC(=O)NO)c2)cc1,0.784 (inactive),0.443,1500,1910,-0.566 (inactive),-0.298
COC(=O)CC(NC(=O)C(C)NC(=O)C(NC(=O)OCc1ccccc1)C(C)C)C(=O)CF (stereo not drawn) (Cbz-Val-Ala-Asp(OMe)-CH2F; configuration not given here),0.936 (inactive),0.758,8620,9210,-0.172 (inactive),-0.115
CC(C)Oc1ccc(-c2cnc3c(-c4ccnc5ccccc45)cnn3c2)cc1,0.806 (inactive),0.45,5470,6780,-0.164 (inactive),0.555
O=C(C=CC=Cc1ccc2c(c1)OCO2)N1CCCCC1,1 (inactive),0.989,9240,9240,-0.417 (inactive),0.823
NC1CCCN(c2c(C=C3SC(=O)NC3=O)cccc2-c2ccccc2)C1 (stereo not given),0.91 (inactive),0.316,8290,9110,-0.282 (inactive),0.224
CC[C@]1(O)C[C@@H]2CN(CCc3c([nH]c4ccccc34)[C@@](C(=O)OC)(c3cc4c(cc3OC)N(C=O)[C@@H]3[C@@]45CCN4CC=C[C@@](CC)(C(OC(C)=O)[C@]3(O)C(=O)OC)[C@H]45)C2)C1 (stereo not given in full),1.22 (inactive),0.801,1340,1100,0.317 (inactive),-1.38
CN1CCCC1Cc1c[nH]c2ccc(CCS(=O)(=O)c3ccccc3)cc12 (stereo not given),0.975 (inactive),1.13,9340,9580,-0.473 (inactive),-0.595
Cc1ccc(C(=O)NCCCCCC(=O)Nc2ccccc2N)cc1,0.986 (inactive),0.44,4890,4960,-0.614 (inactive),-2
COc1cc2c(c(OC)c1OC)-c1c(cc3c(c1OC)OCO3)CC(C)C(C)C2 (stereo not given),0.915 (inactive),1.02,7770,8490,-0.0751 (inactive),-0.149
CC(CN1CC(=O)NC(=O)C1)N1CC(=O)NC(=O)C1 (stereo not given),0.969 (inactive),1.09,5760,5950,-0.442 (inactive),0.325
NS(=O)(=O)c1ccc(NC(=O)Nc2ccc(F)cc2)cc1,0.971 (inactive),0.438,8130,8360,-0.152 (inactive),-0.0443
OC(c1cc(C(F)(F)F)nc2c(C(F)(F)F)cccc12)[C@H]1CCCCN1 (stereo not given in full),0.875 (inactive),0.688,5320,6090,0.101 (inactive),-0.0437
Nc1nc2c(ncn2C2OC(CO)C(O)C2O)c(=O)[nH]1 (stereo not given),0.891 (inactive),0.755,8140,9140,-0.357 (inactive),-0.0165
OC(COc1cccc2ncccc12)CN1CCN(C2c3ccccc3C3C(c4ccccc42)C3(F)F)CC1 (stereo not given),1.04 (inactive),0.683,5300,5090,-0.428 (inactive),0.74
C[N+]1(C)[C@@H]2CC(OC(=O)C(O)(c3cccs3)c3cccs3)C[C@H]1C1OC12 (stereo not given in full),0.933 (inactive),0.479,9300,9960,-0.398 (inactive),-0.0197
Cn1c(=O)cc(N2CCCC(N)C2)n(Cc2cc(F)ccc2C#N)c1=O (stereo not given),0.894 (inactive),0.61,8440,9440,-0.335 (inactive),1.48
